# Screening data (PubChem)
# TRHR agonist: activates the human TRH receptor; P34981; TRHR cells, calcium flux fluo-8, FDSS agonist mode; activation, % at 2 µM; 0.18% of 360,000 active; also: 0% is about no effect
# Target sequence (P34981 whole entry, looked up): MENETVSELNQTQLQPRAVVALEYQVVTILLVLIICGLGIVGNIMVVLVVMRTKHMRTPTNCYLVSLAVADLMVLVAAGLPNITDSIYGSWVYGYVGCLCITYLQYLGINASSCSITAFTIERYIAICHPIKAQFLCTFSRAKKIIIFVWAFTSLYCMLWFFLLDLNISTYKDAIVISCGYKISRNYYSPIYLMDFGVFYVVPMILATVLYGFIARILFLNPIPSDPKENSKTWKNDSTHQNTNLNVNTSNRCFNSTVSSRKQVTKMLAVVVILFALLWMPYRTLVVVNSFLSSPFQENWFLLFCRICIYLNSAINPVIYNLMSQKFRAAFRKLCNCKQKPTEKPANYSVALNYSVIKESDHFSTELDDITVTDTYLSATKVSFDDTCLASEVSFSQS
#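 Agonist-mode FDSS calcium read (Ex 480/Em 530, 1 s cycles) in 1536-well TRHR cells with fluo-8 dye, after 10-cycle baseline and 23 nL compound addition; TRH at EC20 (10 nM final) added afterwards for the enhancer phase.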
# D1 ag: activates the human D1 dopamine receptor. P21728. HEK293 T-REx D1 cells, calcium flux, agonist mode. activation, % at 2 µM. 1% of 360,000 active. AID 504660; also: 0% is about no effect
#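 Inducible HEK293 T-REx D1 cells, force-coupled to calcium signalling, were plated at 4000 cells/well with tetracycline and held overnight at 30 C. After no-wash calcium dye loading, compound-evoked calcium rise over 180 s flagged agonists.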
# TRHR PAM: allosteric enhancers of human TRH receptor. P34981. 0.66% of 360,000 active. TRHR cells, fluo-8 calcium fluorescence, EC20 TRH enhancement. enhancement, % at 2 µM; in the data active = enhancement above about 30%; also: 0% is about no effect
#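 TRHR-expressing cells loaded with fluo-8 calcium dye were read kinetically (ex 480/em 530) during compound addition, then stimulated with an EC20 of TRH (10 nM final). Enhancement of the Gq-mediated intracellular calcium response was scored.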
# D1 potentiator: human D1 dopamine receptor positive modulation; P21728; HEK293 TREx D1 cells, calcium flux, dopamine EC20 potentiation; potentiation, % at 10 µM; 0.036% of 360,000 active; AID 504651; in the data active = potentiation above about 30%; also: 0% is about no effect
# D1 antagonist: human D1 dopamine receptor antagonism; P21728; HEK293 TREx D1 cells, calcium flux, dopamine EC80; hits give low values; activity change, negative = inhibition, % at 10 µM; 3.2% of 360,000 active; in the data active = activity change below about -30%; also: % is scaled to controls: 0 for no effect and ±100 for the full control effect
#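 After overnight tetracycline induction at 30 C, force-coupled D1 HEK293 cells took up a no-wash calcium dye at room temperature. Compounds were added and monitored 180 s, and the response to EC80 dopamine was then recorded.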
# The depositor's hits bear a star; / = not tested or not shown. Most compounds without a hit are left out; they make up all but 4.7% or so of the library. Rule as the data show it, unless noted: active = activation above about 30%; inactive = the rest.
SMILES,TRHR agonist,D1 ag,TRHR PAM,D1 potentiator,D1 antagonist
COc1ccccc1CNc1nc2ccccc2n1CCN1CCCCC1,0.3,11.1,-7.1,5.0,-35.3*
Cc1cc(/C=C2/C(=O)N(C)C(=S)N2C)ccc1N1CCCC1,28.8,127.5*,-3.2,7.5,/
O=C(CSc1nnc2scc(-c3ccc(Cl)cc3)n12)Nc1ccc(F)cc1,-0.3,1.0,4.0,0.8,3.4
CSc1ncccc1C(=O)OCC(=O)c1cc(C)n(CC2CCCO2)c1C (stereo not given),0.0,4.5,-5.5,-10.4,-33.7*
COc1ccc(C(C(=O)NCC2CCCO2)N(C(=O)Cn2nnc3ccccc32)c2ccc(NC(C)=O)cc2)c(OC)c1 (stereo not given),0.6,18.1,-0.3,-7.2,-67.1*
CCN(CC)S(=O)(=O)c1cccc(NC2=NCCCCC2)c1,0.0,1.5,9.1,-3.7,-36.2*
CN(C)CCNC(=O)C1CCN(Cc2cc3ccccc3n2Cc2ccccc2)CC1,2.2,39.0*,-4.7,-3.9,-19.4
O=c1[nH]ncc2c3ccccc3n(Cc3ccc(F)cc3)c12,-0.2,1.7,7.8,0.6,-0.9
Cc1cc(Cl)ccc1NC(=O)Cn1nnc2sc(-c3ccccc3)cc2c1=O,1.1,0.6,2.0,-2.6,4.9
CC(=O)Nc1ccc2nc3c(=O)n(C)c(=O)n(C)c3nc2c1,5.4,34.2*,1.7,-2.9,-5.1
Cn1c(=O)c2c(nc(NCCCO)n2CCc2ccccc2)n(C)c1=O,-0.2,1.0,6.0,2.1,1.8
Cc1cc2nc(C)c(=O)n(C)c2cc1C,-0.1,-0.7,11.4,-7.6,-37.7*
COc1cccc(CNC(=O)C2Cc3cc(S(=O)(=O)N4CCCCCC4)ccc3N2C(C)=O)c1 (stereo not given),0.0,1.9,-3.3,0.8,5.1
O=C1NC(=O)/C(=C\c2ccc(Oc3cnccn3)cc2)S1,-0.5,0.6,0.2,-7.2,-8.2
CCC1CN(C(=O)N2CCC(C(=O)NCCC3=CCCCC3)CC2)c2ccccc2O1 (stereo not given),0.1,-1.1,12.2,-4.6,-5.4
Cc1ccc(C(=O)CCC(=O)OCC(=O)Nc2nnc(-c3ccccc3)o2)cc1,0.5,4.5,40.5*,-1.6,-50.0*
COc1ccc(Cl)cc1NC(=O)c1cn(C2CCCC2)c(=O)c2c1c1ccccc1n2C,0.3,2.2,-2.5,1.2,4.4
Cc1ccc(OCc2n[nH]c(=S)n2-c2ccccc2)cc1C,0.4,0.7,-5.9,-1.4,-6.9
O=C1/C(=C/C=C/c2ccccc2)Oc2c1ccc(O)c2CN1CCN(CCO)CC1,13.2,17.3,0.0,0.6,2.5
CCN1CCOC(=O)C1CC(=O)Nc1ccc(C(C)=O)cc1 (stereo not given),-4.1,0.9,1.3,2.0,-3.7
CC1CCCC(NCC(O)COC(c2ccc(F)cc2)c2ccc(F)cc2)C1C (stereo not given),2.1,62.6*,-3.0,-7.8,16.6
CCCOc1ccc(C(=O)NNC(=S)NC(C)=O)cc1,0.5,0.6,-1.8,-0.1,-33.9*
Cc1ccc([N+](=O)[O-])c(OCCN2CCC(Cc3ccccc3)CC2)c1,2.7,26.8,3.7,-12.9,-55.0*
COc1ccc(CCNC(=O)Cc2c(Cl)cccc2Cl)cc1,-1.6,2.1,11.2,1.6,-35.6*
Cc1ccc(/C=C/C(=O)N2CCC(Cc3ccccc3)CC2)cc1,0.7,9.8,5.7,-9.0,-33.4*
SMILES,TRHR agonist,D1 ag,TRHR PAM,D1 potentiator,D1 antagonist
O=C(c1ccc(Cl)cc1)N1CCN(c2ccnc3cc(Cl)ccc23)CC1,-0.3,1.5,10.5,-15.2,-55.4*
Cc1ccc(C(=O)Nc2ccc(N3CCN(C)CC3)cc2)cc1C,-0.6,1.5,6.7,-18.6,-31.3*
O=C(CSc1nc2ccccc2[nH]1)NC(=O)NCc1ccco1,-0.1,0.3,-5.6,-9.2,-39.5*
CC(C)c1ccc(NC(=O)CSc2nc(=O)n(Cc3cccnc3)c3c2CCC3)cc1,-1.1,-4.5,-2.7,-0.8,/
NS(=O)(=O)c1ccc(NC(=O)/C(=C/c2ccncc2)NC(=O)c2ccccc2)cc1,1.1,2.3,1.3,-12.6,9.5
Cc1noc(C)c1C(=O)OCC(=O)c1cc(C)n(Cc2ccccc2Cl)c1C,-0.3,6.0,-5.5,-11.7,-37.5*
COc1ccc(-c2nc(CN3CCC(C(=O)NCc4ccc(C)cc4)CC3)c(C)o2)cc1OC,0.1,0.4,-3.5,-5.7,-31.0*
COc1cc(/C=N\NC(=O)CC#N)ccc1OC/C=C/c1ccccc1,-0.1,-0.9,-8.5,-8.7,-38.5*
OCC1(CCCc2ccccc2)CCN(Cc2cc(F)ccc2F)CC1,0.2,7.1,-0.1,-2.9,-6.5
O=C(Nc1ccc(F)cc1)OCCOc1ccc(Br)cc1,-0.5,6.6,-5.3,2.5,-55.0*
COc1ccc(N2CCN(C(=O)c3cn(CC4CCCCC4)nn3)CC2)cc1,-0.5,10.1,2.9,-2.6,-34.1*
COc1ccccc1NS(=O)(=O)c1ccc(NC(=O)N2CCCCC2)cc1,0.1,3.7,4.8,-8.8,-45.6*
CCCC(=O)C1=C(O)C(C(=O)OC)C(C)(C)CC1=NCc1ccccc1 (stereo not given),0.0,1.3,-1.7,-7.2,1.1
CCOc1ccc(C(=O)C(C)OC(=O)c2nc(Cl)ccc2Cl)cc1 (stereo not given),-1.1,35.2*,0.0,3.0,-24.3
C=C1CC[C@@H]2[C@](C)(CO)[C@H](O)CC[C@@]2(C)[C@@H]1/C=C/C1=CCOC1=O,0.4,4.1,12.2,-2.4,-9.7
Cn1c(CN2CCCC2)nc2cc(NS(=O)(=O)c3ccc(Cl)cc3)ccc21,1.7,47.3*,5.6,-5.7,-14.2
O=C(Nc1c[nH]c(=O)[nH]c1=O)c1ccccc1Cl,0.2,1.2,30.4*,-1.7,3.5
COc1cc(/C=c2\s/c(=C(/C#N)C(=O)N3CCCC3)n(-c3ccccc3)c2=O)ccc1O,71.5*,138.0*,11.2,0.1,0.5
CCCc1cc(=O)[nH]c(Nc2cc(C)ccc2OC)n1,0.0,-2.9,-3.4,1.3,1.4
COc1ccc(CNC(=O)CN(C)S(=O)(=O)c2ccc3[nH]c4c(c3c2)CCCC4)cc1,0.5,-0.5,46.6*,0.2,-3.8
O=c1c2ccccc2nc(/C=C/c2c[nH]c3ccccc23)n1-c1ccc([N+](=O)[O-])cc1,-0.1,-0.3,-3.2,-2.4,-13.5
